Experimental data taken from PubChem BioAssay (EPA / NIEHS).
Activity calls are given as the source filed them. The calls were made as follows: active = hit-call score of the fitted dose curve at least 0.9, where 1 is the maximum; inactive = score below 0.9.

Experiments:
Conditions in all cases: mRNA level, 48 h; actives raise or lower the signal
[1] = read-out: Glutamate-cysteine ligase regulatory (GCLM), GCLM (gene 2730); assay: LTEA_HepaRG_GCLM: Life Technologies and Expression Analysis (LTEA) Assay for Glutamate-cysteine ligase regulatory (GCLM) using HepaRG (AID 2283500)
How it was run: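 Endpoint is GCLM transcript level by qRT-PCR, normalized to three housekeeping genes, after 48 h chemical exposure of human HepaRG cells (0.5% DMSO vehicle, top 100 uM, half-log dilutions). Fitting was bidirectional relative to DMSO.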

[2] = read-out: Glutathione S-transferase M3 (GSTM3), GSTM3 (gene 2947); assay: LTEA_HepaRG_GSTM3: Life Technologies and Expression Analysis (LTEA) Assay for Glutathione S-transferase M3 (GSTM3) using HepaRG (AID 2283501)
How it was run: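 Differentiated HepaRG cells in serum-free induction medium were exposed in duplicate for 48 h to 8 half-log concentrations up to 100 uM in 0.5% DMSO. GSTM3 mRNA was measured by TaqMan qRT-PCR, normalized to ACTB/GAPDH/POLR2A, and fitted bidirectionally versus DMSO.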

[3] = read-out: Heat shock 70 kDa protein 1 (HSPA1A), gene 3303; assay: LTEA_HepaRG_HSPA1A: Life Technologies and Expression Analysis (LTEA) Assay for Heat shock 70 kDa protein 1 (HSPA1A) using HepaRG (AID 2283502)
How it was run: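 Cells were plated and cultured for 48 h, then switched to serum-free induction medium. Chemicals were added at eight half-log concentrations up to 100 uM for 48 h. RNA was then isolated and HSPA1A measured by qRT-PCR with bidirectional curve fitting against DMSO.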

[4] = read-out: Hypoxia-inducible factor 1-alpha (Homo sapiens) (UniProt Q16665); assay: LTEA_HepaRG_HIF1A: Life Technologies and Expression Analysis (LTEA) Assay for Hypoxia-inducible factor 1 (HIF1A) Trancription factor using HepaRG (AID 2283503)
How it was run: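 HIF1A transcript level read by qRT-PCR (ACTB, GAPDH, POLR2A normalization) after 48 h chemical exposure of HepaRG cultures. Eight half-log concentrations, top 100 uM, 0.5% DMSO vehicle, duplicates; bidirectional curve fit against DMSO baseline.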

[5] = read-out: 3-Hydroxy-3-Methylglutaryl-CoA Synthase 2 (HMGCS2), HMGCS2 (gene 3158); assay: LTEA_HepaRG_HMGCS2: Life Technologies and Expression Analysis (LTEA) Assay for 3-Hydroxy-3-Methylglutaryl-CoA Synthase 2 (HMGCS2) using HepaRG (AID 2283504)
How it was run: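 Differentiated human HepaRG cells were exposed in duplicate for 48 h in serum-free induction medium to eight concentrations (top 100 uM, half-log steps, 0.5% DMSO). HMGCS2 mRNA was quantified by TaqMan qRT-PCR, normalised to ACTB, GAPDH and POLR2A, then fitted bidirectionally against DMSO.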

[6] = read-out: HGF (gene 3082); assay: LTEA_HepaRG_HGF: Life Technologies and Expression Analysis (LTEA) Assay for Hepatocyte Growth Facto (HGF) using HepaRG (AID 2283505)
How it was run: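 Differentiated human HepaRG cells in serum-free induction medium were exposed in duplicate for 48 h to eight concentrations (top 100 uM, half-log steps, 0.5% DMSO). HGF mRNA was quantified by qRT-PCR, normalized to ACTB, GAPDH and POLR2A.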

[7] = read-out: Insulin Like Growth Factor 1 (IGF1), IGF1 (gene 3479); assay: LTEA_HepaRG_IGF1: Life Technologies and Expression Analysis (LTEA) Assay for Insulin Like Growth Factor 1 (IGF1) using HepaRG (AID 2283506)
How it was run: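 Cells are thawed, plated and cultured 48 h, then exposed in duplicate to chemical (highest 100 uM, half-log steps, 0.5% DMSO) for another 48 h. Total RNA is analysed by Fluidigm qRT-PCR for IGF1 expression relative to vehicle.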

[8] = read-out: Insulin-like growth factor-binding protein 1 (IGFBP1), IGFBP1 (gene 3484); assay: LTEA_HepaRG_IGFBP1: Life Technologies and Expression Analysis (LTEA) Assay for Insulin-like growth factor-binding protein 1 (IGFBP1) using HepaRG (AID 2283508)
How it was run: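 Differentiated human HepaRG cells in serum-free induction medium were exposed in duplicate for 48 h to eight concentrations, top 100 uM with half-log dilutions, in 0.5% DMSO. Transcript levels came from qRT-PCR normalised to ACTB, GAPDH and POLR2A, fitted bidirectionally against DMSO.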

[9] = read-out: Interleukin 6 (IL6), IL6 (gene 3569); assay: LTEA_HepaRG_IL6: Life Technologies and Expression Analysis (LTEA) Assay for Interleukin 6 (IL6) using HepaRG (AID 2283509)
How it was run: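 qRT-PCR read-out of IL6 transcript, normalized to three housekeeping genes, after 48 h chemical exposure of HepaRG cells; 8-point half-log series, top 100 uM, 0.5% DMSO vehicle. Bidirectional curve fitting against DMSO baseline.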

[10] = read-out: Interleukin 6 Receptor (IL6R), IL6R (gene 3570); assay: LTEA_HepaRG_IL6R: Life Technologies and Expression Analysis (LTEA) Assay for Interleukin 6 Receptor (IL6R) using HepaRG (AID 2283510)
How it was run: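 Cells were thawed, plated and cultured 48 h, then medium was changed to serum-free induction medium. Chemicals were added in duplicate (100 uM top, half-log steps, 0.5% DMSO) for 48 h. Lysates were analyzed by qRT-PCR for IL6R expression.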

[11] = read-out: Potassium channel subfamily K member 1 (KCNK1), KCNK1 (gene 3775); assay: LTEA_HepaRG_KCNK1: Life Technologies and Expression Analysis (LTEA) Assay for Potassium channel subfamily K member 1 (KCNK1) using HepaRG (AID 2283511)
How it was run: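 HepaRG, 48 h exposure, 8-pt half-log series top 100 uM, 0.5% DMSO vehicle, duplicates. Readout: KCNK1 transcript by qRT-PCR (Fluidigm array), housekeeping-normalized; bidirectional curve fit relative to DMSO baseline.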

[12] = read-out: JUN Transcription Factor, JUN (gene 3725); assay: LTEA_HepaRG_JUN: Life Technologies and Expression Analysis (LTEA) Assay for JUN Transcription Factor using HepaRG (AID 2283513)
How it was run: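 Read-out is JUN transcript level by TaqMan qRT-PCR, normalized to ACTB, GAPDH and POLR2A, after 48 h chemical treatment of HepaRG cells. Concentration-response spanned eight half-log points up to 100 uM in 0.5% DMSO.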

[13] = read-out: Lipase C (LIPC), LIPC (gene 3990); assay: LTEA_HepaRG_LIPC: Life Technologies and Expression Analysis (LTEA) Assay for Lipase C (LIPC) using HepaRG (AID 2283514)
How it was run: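 HepaRG, 48 h exposure, 8-pt half-log series from 100 uM in 0.5% DMSO, duplicates. Readout: LIPC mRNA by Fluidigm qRT-PCR, housekeeping-normalized (ACTB/GAPDH/POLR2A). Gain or loss fitted bidirectionally against DMSO baseline.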

[14] = read-out: Lipoprotein lipase (LPL), LPL (gene 4023); assay: LTEA_HepaRG_LPL: Life Technologies and Expression Analysis (LTEA) Assay for Lipoprotein lipase (LPL) using HepaRG (AID 2283515)
How it was run: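 HepaRG, 48 h exposure, 8-pt half-log dilutions from 100 uM, 0.5% DMSO vehicle, duplicates; qRT-PCR (Fluidigm array) of LPL mRNA vs housekeeping genes; bidirectional curve fit relative to DMSO baseline.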

[15] = read-out: MicroRNA 122 (MIR122), gene 406906; assay: LTEA_HepaRG_MIR122: Life Technologies and Expression Analysis (LTEA) Assay for MicroRNA 122 (MIR122) using HepaRG (AID 2283516); also: the transcript read is the microRNA miR-122
How it was run: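 Human liver HepaRG cultures receive test chemicals for 48 h at eight half-log concentrations from 100 uM. Expression is quantified by qRT-PCR with ACTB/GAPDH/POLR2A normalization and fitted bidirectionally against 0.5% DMSO.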

[16] = read-out: MYC, MYC (gene 4609); assay: LTEA_HepaRG_MYC: Life Technologies and Expression Analysis (LTEA) Assay for MYC using HepaRG (AID 2283518)
How it was run: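 Differentiated human HepaRG cells, plated 48 h then switched to serum-free induction medium, were exposed in duplicate for 48 h to 8-point half-log series up to 100 uM in 0.5% DMSO. MYC mRNA measured by qRT-PCR, normalized to ACTB/GAPDH/POLR2A.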

[17] = read-out: matrix metalloproteinase-3 (MMP3), MMP3 (gene 4314); assay: LTEA_HepaRG_MMP3: Life Technologies and Expression Analysis (LTEA) Assay for matrix metalloproteinase-3 (MMP3) using HepaRG (AID 2283519)
How it was run: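 qRT-PCR read-out of MMP3 mRNA (normalised to three housekeeping genes) in HepaRG liver cells after 48 h chemical exposure; 8-point half-log series, top 100 uM, 0.5% DMSO vehicle. Bidirectional curve fitting against DMSO baseline.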

[18] = read-out: Paternally Expressed 10 (PEG10), PEG10 (gene 23089); assay: LTEA_HepaRG_PEG10: Life Technologies and Expression Analysis (LTEA) Assay for Paternally Expressed 10 (PEG10) using HepaRG (AID 2283520)
How it was run: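 Human HepaRG cultures are dosed for 48 h across an eight-point half-log series starting at 100 uM, with 0.5% DMSO as vehicle and baseline. Gain or loss of PEG10 transcript is measured by qRT-PCR and fitted in both directions.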

[19] = read-out: Nuclear factor NF-kappa-B p105 subunit (Homo sapiens) (UniProt P19838); assay: LTEA_HepaRG_NFKB1: Life Technologies and Expression Analysis (LTEA) Assay for Nuclear Factor Kappa B Subunit 1 (NFKB1) using HepaRG (AID 2283521);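 also: TaqMan qRT-PCR transcript normalised to ACTB GAPDH and POLR2A housekeeping genes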
How it was run: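 Differentiated human HepaRG cells in serum-free induction medium with 0.5% DMSO were exposed for 48 h to eight half-log concentrations, top 100 uM, in duplicate. NFKB1 mRNA measured by Fluidigm TaqMan qRT-PCR, normalised to ACTB, GAPDH and POLR2A; bidirectional fit versus DMSO.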

[20] = read-out: Protein phosphatase 2A (PPP2R4), PTPA (gene 5524); assay: LTEA_HepaRG_PPP2R4: Life Technologies and Expression Analysis (LTEA) Assay for Protein phosphatase 2A (PPP2R4) using HepaRG (AID 2283522)
How it was run: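 Cells were plated, cultured 48 h, switched to serum-free induction medium, then dosed for 48 h (8 points, max 100 uM, 0.5% DMSO). RNA was isolated and PPP2R4 expression measured by TaqMan qRT-PCR.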

Measured: AC50

Sequence of Nuclear factor NF-kappa-B p105 subunit (Homo sapiens) (P19838 whole entry, looked up): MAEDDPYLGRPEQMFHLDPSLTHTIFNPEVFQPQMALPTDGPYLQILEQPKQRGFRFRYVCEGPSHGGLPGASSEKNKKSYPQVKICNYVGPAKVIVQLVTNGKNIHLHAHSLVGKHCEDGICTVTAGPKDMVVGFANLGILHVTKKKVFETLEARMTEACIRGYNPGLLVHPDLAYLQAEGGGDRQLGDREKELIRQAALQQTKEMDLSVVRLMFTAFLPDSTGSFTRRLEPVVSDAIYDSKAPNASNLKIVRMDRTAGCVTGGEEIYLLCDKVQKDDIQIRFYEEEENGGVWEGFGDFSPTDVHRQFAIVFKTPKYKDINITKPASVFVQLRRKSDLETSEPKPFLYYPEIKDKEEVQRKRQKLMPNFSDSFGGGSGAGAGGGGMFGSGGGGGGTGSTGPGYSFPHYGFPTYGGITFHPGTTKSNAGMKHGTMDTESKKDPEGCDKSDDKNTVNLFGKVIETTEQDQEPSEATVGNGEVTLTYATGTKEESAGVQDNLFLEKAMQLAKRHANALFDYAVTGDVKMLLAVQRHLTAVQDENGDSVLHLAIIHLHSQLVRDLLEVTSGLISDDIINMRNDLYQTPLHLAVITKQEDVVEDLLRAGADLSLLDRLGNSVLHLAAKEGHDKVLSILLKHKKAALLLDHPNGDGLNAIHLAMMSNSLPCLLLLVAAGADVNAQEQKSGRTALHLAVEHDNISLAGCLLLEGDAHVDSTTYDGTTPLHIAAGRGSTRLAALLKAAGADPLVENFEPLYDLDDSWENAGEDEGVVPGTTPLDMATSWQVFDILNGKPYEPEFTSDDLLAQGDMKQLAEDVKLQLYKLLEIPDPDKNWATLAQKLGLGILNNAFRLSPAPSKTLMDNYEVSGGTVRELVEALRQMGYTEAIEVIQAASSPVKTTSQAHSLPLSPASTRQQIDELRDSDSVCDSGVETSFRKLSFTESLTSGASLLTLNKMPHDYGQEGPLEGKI
Sequence of Hypoxia-inducible factor 1-alpha (Homo sapiens) (Q16665 whole entry, looked up): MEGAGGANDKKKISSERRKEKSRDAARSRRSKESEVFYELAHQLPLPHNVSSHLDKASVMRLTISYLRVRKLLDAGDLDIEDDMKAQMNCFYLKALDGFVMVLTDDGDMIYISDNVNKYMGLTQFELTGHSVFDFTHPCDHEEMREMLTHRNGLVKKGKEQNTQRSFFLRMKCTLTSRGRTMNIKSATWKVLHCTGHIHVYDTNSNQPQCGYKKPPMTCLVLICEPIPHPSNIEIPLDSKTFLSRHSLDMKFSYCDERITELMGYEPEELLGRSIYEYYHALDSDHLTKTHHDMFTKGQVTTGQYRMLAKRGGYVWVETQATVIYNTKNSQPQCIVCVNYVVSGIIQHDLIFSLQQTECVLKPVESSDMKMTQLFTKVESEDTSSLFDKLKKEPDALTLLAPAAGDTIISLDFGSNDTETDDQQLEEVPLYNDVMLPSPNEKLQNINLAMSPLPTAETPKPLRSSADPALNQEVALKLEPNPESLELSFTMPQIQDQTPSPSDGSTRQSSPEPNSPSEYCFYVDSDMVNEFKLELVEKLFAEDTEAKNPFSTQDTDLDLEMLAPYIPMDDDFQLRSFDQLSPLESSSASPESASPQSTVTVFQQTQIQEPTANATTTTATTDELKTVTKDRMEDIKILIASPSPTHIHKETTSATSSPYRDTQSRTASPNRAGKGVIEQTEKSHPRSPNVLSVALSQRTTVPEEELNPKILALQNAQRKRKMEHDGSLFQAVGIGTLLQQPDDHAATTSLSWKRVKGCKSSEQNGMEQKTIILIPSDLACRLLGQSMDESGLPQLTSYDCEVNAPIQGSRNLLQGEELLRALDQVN

Cc1ccccc1N
inactive: [1] | [2] | [3] | [4] | [5] | [6] | [7] | [8] | [9] | [10] | [11] | [12] | [13] | [14] | [15] | [16] | [17] | [18] | [19] | [20]

CCCCCCCCc1ccc(O)cc1
active: [5] 64.6 µM
inactive: [1] | [2] | [3] | [4] | [6] | [7] | [8] | [9] | [10] | [11] | [12] | [13] | [14] | [15] | [16] | [17] | [18] | [19] | [20]
